# ± gives the standard deviation of the averaged measurements.
# Assays:
# Assay in all cases: cell proliferation (confluence) relative to DMSO control; higher = less growth inhibition
# Settings in all cases: 5 uM; 6 d
# BT549 = system: BT549
# In short: (§1)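 Triple-negative breast cancer cell lines were seeded into 384-well plates at 500 cells per well. Once they had attached, each epigenetic chemical probe in DMSO was added at a final 5 μM for 6 d, with four replicate wells per compound on every plate. Images were taken on an IncuCyte ZOOM with a ×10 objective in phase-contrast and processed in Incucyte 2016 software. Confluence was expressed relative to wells given DMSO alone.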
# CAL120 = system: CAL120
# In short: as §1
# HCC1143 = system: HCC1143
# In short: as §1
# HCC1395 = system: HCC1395
# In short: as §1
# HCC153 = system: HCC153
# In short: as §1
# HCC1806 = system: HCC1806
# In short: as §1
# HCC38 = system: HCC38
# In short: as §1
# HCC70 = system: HCC70
# In short: as §1
# Hs578-T = system: Hs578-T
# In short: as §1
# MB157 = system: MB157
# In short: as §1
# SUM149-PT = system: SUM149-PT
# In short: as §1
# SUM159-PT = system: SUM159-PT
# In short: as §1
SMILES,cell proliferation (BT549),cell proliferation (CAL120),cell proliferation (HCC1143),cell proliferation (HCC1395),cell proliferation (HCC153),cell proliferation (HCC1806),cell proliferation (HCC38),cell proliferation (HCC70),cell proliferation (Hs578-T),cell proliferation (MB157),cell proliferation (SUM149-PT),cell proliferation (SUM159-PT)
CCCc1cc(C)[nH]c(=O)c1CNC(=O)c1cc(-c2ccc(N3CCN(C(C)C)CC3)nc2)cc2c1cnn2C(C)C,21 ± 7.7%,85.5 ± 11%,98.86 ± 0.59%,99.88 ± 0.14%,91.8 ± 4.8%,92.4 ± 6.9%,99.93 ± 0.072%,80 ± 8.9%,97 ± 2%,46.2 ± 22%,11.5 ± 5.8%,99.997 ± 0.002%
COc1cc(C#N)ccc1S(=O)(=O)Nc1ccc2c(c1)cc(C)c(=O)n2C,98 ± 1.4%,98.97 ± 0.3%,97 ± 1.3%,99.962 ± 0.051%,54.9 ± 7.1%,76.1 ± 12%,98.81 ± 0.89%,95.8 ± 5%,97.33 ± 0.58%,92.5 ± 6.8%,59.5 ± 7.1%,99.963 ± 0.039%
O=C(/C=C/N1C[C@H]2C[C@@H]1CN2c1ccccn1)c1ccccc1O,99.79 ± 0.1%,93.4 ± 2.2%,99.25 ± 0.15%,99.895 ± 0.019%,87.8 ± 2.8%,99.849 ± 0.052%,99.917 ± 0.014%,99.13 ± 0.33%,98.15 ± 0.9%,98.9 ± 1%,29.1 ± 5.7%,99.994 ± 0.0044%
CC(C)Oc1ccc(-c2c[nH]cc2CN(C)CCN)cc1,90.4 ± 3.7%,99.34 ± 0.54%,97.6 ± 0.99%,99.982 ± 0.016%,59.3 ± 2.6%,80.7 ± 11%,99.56 ± 0.26%,94.5 ± 2.1%,95.4 ± 1.7%,93.7 ± 4.8%,67.6 ± 13%,99.843 ± 0.074%
Cn1cc(CCn2cnc(-c3cnn(C)c3)c2-c2ccc(C#N)cc2)cn1,98.99 ± 0.43%,97.56 ± 0.71%,98.1 ± 2.2%,99.977 ± 0.017%,58.1 ± 13%,76.7 ± 11%,99.38 ± 0.67%,85.1 ± 8.9%,97.89 ± 0.77%,62.6 ± 28%,92.6 ± 3.4%,99.988 ± 0.012%
O=C(c1ccc(C(=O)N2CCC(N3CCCC3)CC2)c(Nc2ccccc2)c1)N1CCC(N2CCCC2)CC1,99.63 ± 0.2%,95.4 ± 2.1%,99.64 ± 0.16%,99.874 ± 0.068%,89.5 ± 3.3%,99.832 ± 0.085%,99.81 ± 0.17%,99.24 ± 0.6%,98.8 ± 0.39%,99.13 ± 0.32%,89.4 ± 9.2%,99.998 ± 0.0015%
Cc1cc(=O)n(C)c2cc(N3C(=O)CC[C@H](NS(=O)(=O)CC(C)C)[C@H]3c3ccc(Cl)cc3)ccc12,98.62 ± 0.82%,98.85 ± 0.5%,99.53 ± 0.27%,99.99 ± 0.01%,55.4 ± 11%,81.7 ± 5.8%,99.02 ± 0.89%,85.8 ± 9.3%,98.75 ± 0.26%,71 ± 19%,82.6 ± 16%,99.951 ± 0.055%
CCOC(=O)CCNc1cc(N2CCc3ccccc3CC2)nc(-c2cccnc2)n1,99.38 ± 0.4%,94.6 ± 4.8%,99.33 ± 0.49%,99.887 ± 0.094%,82.7 ± 3.2%,99.75 ± 0.15%,99.31 ± 0.31%,98 ± 1.6%,96.1 ± 2.3%,96.1 ± 2.9%,96 ± 3.5%,99.982 ± 0.0074%
CNCCN1CCC(OCc2ccccc2)CC1,98.25 ± 0.81%,97.25 ± 0.95%,96.6 ± 1.6%,99.984 ± 0.0095%,60.3 ± 10%,73.6 ± 7.1%,99.63 ± 0.28%,88.5 ± 12%,97.85 ± 0.92%,93.3 ± 5.4%,72.8 ± 18%,99.906 ± 0.052%
O=C(NC[C@H](O)CN1CCc2ccccc2C1)c1ccnc(NC2CCC2)c1,81.4 ± 7.7%,90 ± 7.5%,75.1 ± 4.7%,99.47 ± 0.48%,37.2 ± 9.6%,37.5 ± 4.5%,67.8 ± 1.2%,95 ± 2%,89.7 ± 4.3%,66.5 ± 2.1%,36.7 ± 2.9%,99.876 ± 0.038%
CC(C)N(CCCNC(=O)Nc1ccc(C(C)(C)C)cc1)C[C@H]1O[C@@H](n2cc(Br)c3c(N)ncnc32)[C@H](O)[C@@H]1O,99.955 ± 0.014%,98.5 ± 1.1%,99.74 ± 0.16%,99.977 ± 0.024%,85.8 ± 4.9%,99.862 ± 0.055%,99.891 ± 0.042%,93.6 ± 4.6%,96.1 ± 1.3%,89.1 ± 3.2%,76 ± 6.9%,99.997 ± 0.0024%
CCOC(=O)CCNc1cc(N2CCc3ccccc3CC2)nc(-c2ccccn2)n1,28.2 ± 3.8%,22.3 ± 2.1%,60.8 ± 4.6%,40.6 ± 9.5%,21.3 ± 3.7%,27.9 ± 4.9%,23.1 ± 5%,66 ± 12%,68.5 ± 11%,33.6 ± 8.3%,10.2 ± 3.8%,94.72 ± 0.36%
CCCc1cc(C)n(C)c(=O)c1CN(C)C(=O)c1cc(-c2ccc(N3CCN(C(C)C)CC3)nc2)cc2c1cnn2C(C)C,99.971 ± 0.015%,93.4 ± 3.8%,99.3 ± 0.59%,99.983 ± 0.016%,84.6 ± 3.8%,99.889 ± 0.049%,99.77 ± 0.13%,97.3 ± 2.3%,97.89 ± 0.81%,87.5 ± 6.8%,84.2 ± 10%,99.997 ± 0.0012%
COc1cc2c(NC3CCN(C(C)C)CC3)nc(C3CCCCC3)nc2cc1OCCCN1CCCC1,99.51 ± 0.12%,81.6 ± 8.8%,98.93 ± 0.9%,99.3 ± 0.76%,89 ± 4.7%,99.53 ± 0.2%,99.86 ± 0.072%,98.64 ± 0.65%,98.1 ± 1.1%,67.8 ± 16%,91.8 ± 8.8%,99.996 ± 0.0018%
CCn1cc(-c2cccc(C(F)(F)F)c2)c2sc(C(=N)NC3CCS(=O)(=O)CC3)cc2c1=O,99.17 ± 0.79%,98.86 ± 0.38%,98.69 ± 0.74%,99.948 ± 0.021%,44.8 ± 4%,78.6 ± 12%,98.94 ± 0.64%,96.7 ± 3.6%,99.5 ± 0.38%,71.8 ± 6.5%,23.9 ± 2.3%,99.974 ± 0.019%
CC[C@H](C)n1cc(C)c2c(C(=O)NCc3c(C)cc(C)[nH]c3=O)cc(-c3ccc(N4CCNCC4)nc3)cc21,98.6 ± 2.6%,91.6 ± 5.4%,99.53 ± 0.32%,99.996 ± 0.0038%,87.9 ± 3.7%,99.846 ± 0.034%,99.825 ± 0.095%,82 ± 8.6%,97.8 ± 1.3%,79.1 ± 14%,90.3 ± 4.3%,99.995 ± 0.00082%
